HT1080 IDH1KD tx – kills HT-1080 cells with IDH1 knockdown; HT-1080 IDH1 knockdown viability, ATP luminescence, 48 h; Potency, µM (series often up to 46.1 µM), usual class: cytotoxic; 2% of 360,000 active
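IDH1KD HT-1080 cells, 750/well, RPMI + 5% FBS; compound pinned after 2 h settling; 48 h, 37 °C; CellTiter-Glo luminescence; % activity normalised to DMSO and no-cell wells; curves fitted, classed by r2 and efficacy.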
TDP1 cell CPT – growth inhibition of DT40 Tdp1-/-;hTDP1 cells with camptothecin (screen for TDP1 inhibitors); chicken DT40 Tdp1-/-;hTDP1 cells + 20 nM CPT, ATP luminescence, 48 h; Potency, µM (titrated, usually from 46.2 µM), usual class: inhibitors; 12% of 420,000 active; further: nearly all actives have a fitted effect of over 55% in size
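Chicken DT40 Tdp1-/- cells complemented with human TDP1, 400 cells/well, exposed to compounds plus 20 nM camptothecin for at least 48 h at 37 C; viability read as ATP content by CellTiter-Glo luminescence.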
HT1080NT lethal – kills 2HG-producing HT-1080-NT fibrosarcoma cells; HT-1080-NT fibrosarcoma viability, CellTiter-Glo ATP luminescence, 48 h; Potency, µM (titrated, usually from 46.1 µM), usual class: cytotoxic; 1.6% of 360,000 active;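 further: NT is the 2HG producing partner of a matched IDH1 knockdown line; nearly all actives have a fitted effect of over 55% in size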
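Viability of the 2HG-overproducing fibrosarcoma line after 48 hours of compound exposure at 37 degrees C was determined by luminescence with CellTiter-Glo, and concentration-effect curves were then fitted and categorized.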
TDP1 cell noCPT – qHTS for Inhibitors of human tyrosyl-DNA phosphodiesterase 1 (TDP1): qHTS in cells in absence of CPT. 15% of 420,000 active. DT40 Tdp1-/- hTDP1 cells, no CPT, ATP luminescence, 48 h. AID 686978, 2013. Potency, µM (titrated, usually from 46.2 µM), most hits filed as inhibitors; further: nearly all actives have a fitted effect of over 55% in size
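Stably hTDP1-transfected Tdp1-null chicken DT40 cells were treated with library compounds minus camptothecin and grown for at least 48 hr at 37 °C, after which cellular ATP was quantified by luminescence.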
IL1B secr inh – inhibitors of inflammasome signaling (IL-1 beta secretion); 4.7% of 360,000 active; THP-1 LPS/ATP IL-1B secretion, AlphaLISA, 16 h; active compounds read low; activity change, % at 57.5 µM; in the data active means activity change below about -50%; inconclusive means mostly about -30% to -49%
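Secreted IL-1B measured by AlphaLISA bead assay after 16 h compound exposure of THP-1 cells; compounds (final up to 57.5 uM) added 1 h before LPS (250 ng/mL) and ATP (1.25 mM) stimulation; lower signal means less secretion.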
uPA surface inh – cell surface uPA generation inhibition; AID 540303; cell surface uPA generation assay, qHTS; Potency, µM (doses to about 38.3 µM), usual class: inhibitors; 0.31% of 330,000 active; active means well fitted inhibition curve with a large enough effect; inconclusive means small, poorly fitted or top-dose-only effect; inactive means no such curve, though single readings can be large or run the other way; tested in mouse RAW 264.7 cells; further: nearly all actives have a fitted effect of over 55% in size
Large screens that a line does not name were inactive. The list is not random: actives were taken first. Their share in the collection is about 19%. Unless noted, the call rests on the fitted dose curve; in most records, active means well fitted curve in the direction sought with a large enough effect; inconclusive means small, poorly fitted or top-dose-only effect, or another doubt; inactive means no such curve, though single readings can be large; an effect the other way counts as inactive or inconclusive.

COc1cc(C(c2c(O)c3ccccc3oc2=O)c2c(C)n(C)n(-c3ccccc3)c2=O)ccc1OCC(=O)O (stereo not given)	none (no result: HT1080 IDH1KD tx, HT1080NT lethal, IL1B secr inh, uPA surface inh)
Cc1ccc(C2C(=O)NC(=O)NC2=O)cc1	none
COC(=O)C1=C(c2ccc(OCc3ccccc3)cc2)C[C@@H]2CC[C@H]1N2C(=O)NCc1ccc([N+](=O)[O-])cc1	TDP1 cell CPT 20.6µM, TDP1 cell noCPT 11.6µM, IL1B secr inh inconclusive
O=C(NCCc1ccc(Cl)cc1)c1ccc(Nc2nc3ccccc3n3nnnc23)cc1	TDP1 cell CPT inconclusive, TDP1 cell noCPT 10.3µM (no result: HT1080 IDH1KD tx, HT1080NT lethal, IL1B secr inh, uPA surface inh)
CCC(C)/C=C(C)/C=C/C1=CC2=C(Cl)C(=O)C(C)(OC(C)=O)C(=O)C2=CO1 (stereo not given)	TDP1 cell CPT 14.6µM, TDP1 cell noCPT inconclusive
CC[C@@H](C(=O)[C@@H](C)[C@@H](O)[C@H](C)[C@@H]1O[C@@H]([C@@H](CC)C(=O)O)CC[C@@H]1C)[C@H]1O[C@]2(C=C[C@@H](O)[C@]3(CC[C@@](C)([C@H]4CC[C@](O)(CC)[C@H](C)O4)O3)O2)[C@H](C)C[C@@H]1C	HT1080 IDH1KD tx 2.9µM, TDP1 cell CPT 0.58µM, HT1080NT lethal 0.52µM, TDP1 cell noCPT 0.52µM, IL1B secr inh -111
NC(=O)CSP(=O)(c1ccccc1)c1ccccc1	none (no result: uPA surface inh)
COC(=O)C1=C(c2ccc(-c3ccccc3)c(F)c2)C[C@@H]2CC[C@H]1N2C(=O)NC1Cc2ccccc2C1	TDP1 cell CPT inconclusive, TDP1 cell noCPT inconclusive, uPA surface inh inconclusive
C[C@H](N)Cc1cnc[nH]1	none (no result: HT1080 IDH1KD tx, HT1080NT lethal, IL1B secr inh, uPA surface inh)
COC(=O)C1=C(c2cc3ccccc3o2)C[C@@H]2CC[C@H]1N2C(=O)NCCCOC(C)C	TDP1 cell CPT inconclusive, TDP1 cell noCPT 12µM
COc1ccc(C(=O)OC2CC3CCC(C2)[N+]3(C)[O-])cc1OC (stereo not given)	none
COC1=C[C@@H]2C3=C([C@@H]2C1=O)[C@@H](NC(C)=O)CCc1cc(OC)c(OC)c(OC)c13	none
COC(=O)C1=C(c2cc3ccccc3s2)C[C@@H]2CC[C@H]1N2C(=O)N1CCC(O)CC1	TDP1 cell CPT 15µM, TDP1 cell noCPT 23µM
N#Cc1cn(C2OC(CO)C(O)C2O)c2ncnc(N)c12 (stereo not given)	HT1080 IDH1KD tx 0.21µM, TDP1 cell CPT 0.015µM, HT1080NT lethal inconclusive, TDP1 cell noCPT 0.015µM, IL1B secr inh -108
CC(C)c1ccc(NC(=O)N2C[C@H]3C[C@@H](C2)c2cccc(=O)n2C3)cc1	none
CC(=O)c1cn(Cc2ccc(F)cc2)c2ccccc12	TDP1 cell CPT 21µM, TDP1 cell noCPT 18µM
COc1cc2c(c(OC)c1OC)-c1ccc(OC)c(=O)cc1C(NC(C)=O)CC2 (stereo not given)	HT1080 IDH1KD tx inconclusive, TDP1 cell CPT 0.018µM, HT1080NT lethal 0.015µM, TDP1 cell noCPT 0.0092µM, uPA surface inh inconclusive
CC1CCCCN1Cc1ccc(Cl)nc1 (stereo not given)	none
O=c1[nH]c2ccccc2n1C1CCN(C(c2nnnn2Cc2ccccc2)C2CC2)CC1 (stereo not given)	HT1080 IDH1KD tx 21µM, TDP1 cell CPT 16µM, HT1080NT lethal inconclusive, TDP1 cell noCPT 21µM (no result: uPA surface inh)
CSc1cccc(NC(=O)C2CCN(C(=O)c3cnn(-c4ccccc4)c3-n3cccc3)CC2)c1	TDP1 cell CPT 16µM, TDP1 cell noCPT 18µM (no result: HT1080 IDH1KD tx, HT1080NT lethal, IL1B secr inh, uPA surface inh)
COC(=O)C1=C(c2ccc(OC(F)(F)F)cc2)C[C@@H]2CC[C@H]1N2C(=O)N1CCCCC1	TDP1 cell CPT 2.59µM, HT1080NT lethal inconclusive, TDP1 cell noCPT 2.06µM
CCCSc1cc(OC)c(CCN)cc1OC	TDP1 cell CPT 1.8µM, TDP1 cell noCPT 2.9µM (no result: HT1080 IDH1KD tx, HT1080NT lethal, IL1B secr inh, uPA surface inh)
CN(C(=O)CSc1nc2ccc(NC(=O)COc3ccc(Cl)cc3)cc2s1)c1ccccc1	TDP1 cell CPT 13µM, TDP1 cell noCPT 10µM (no result: HT1080 IDH1KD tx, HT1080NT lethal, IL1B secr inh, uPA surface inh)
COC(=O)C1=C(c2ccc(F)cc2F)C[C@@H]2CC[C@H]1N2C(=O)N1CCC(C)CC1	TDP1 cell CPT 16µM, TDP1 cell noCPT 10µM
COC(=O)C1=C(c2ccccc2)C[C@@H]2CC[C@H]1N2C(=O)N1CCC(C)CC1	TDP1 cell CPT inconclusive, TDP1 cell noCPT 15µM
COC(=O)C1=C(c2cccc(OCc3ccccc3)c2)C[C@@H]2CC[C@H]1N2C(=O)NCc1ccc(Cl)cc1	TDP1 cell CPT inconclusive, TDP1 cell noCPT inconclusive, uPA surface inh inconclusive
CNC(C(=O)c1ccccc1)C(OC)c1ccc(C)cc1 (stereo not given)	none
Cc1ccc(-n2ncc(C(=O)N3CCN(c4ccc(Cl)cc4)CC3)c2C2CCN(C(=O)OC(C)(C)C)CC2)c(C)c1	TDP1 cell CPT inconclusive, TDP1 cell noCPT 11.6µM (no result: HT1080 IDH1KD tx, HT1080NT lethal, IL1B secr inh, uPA surface inh)
CN1CCN(CCC(=O)OC2CC3CCC(C2)N3C)CC1 (stereo not given)	none
Cc1ccc(Cl)cc1N1CCN(C(=O)c2cn(C)c(=O)c3c2c2ccccc2n3C)CC1	TDP1 cell CPT inconclusive, TDP1 cell noCPT 18.4µM, IL1B secr inh -68.5, uPA surface inh inconclusive
O=C(Cc1ccc(Cl)c(Cl)c1)N1CCCCC1CN1CCCC1 (stereo not given)	none (no result: HT1080 IDH1KD tx, HT1080NT lethal, IL1B secr inh, uPA surface inh)
COC12c3ccccc3-c3ccccc3C1C(C(=O)O)C2C(=O)O (stereo not given)	none (no result: uPA surface inh)
COC(=O)C1=C(c2ccc(F)cc2F)C[C@@H]2CC[C@H]1N2C(=O)NCc1ccc(C(F)(F)F)cc1	TDP1 cell CPT inconclusive, TDP1 cell noCPT 21µM, IL1B secr inh inconclusive
O=C(NCc1cccnc1)Nc1ccc([N+](=O)[O-])cc1	TDP1 cell CPT inconclusive
Cc1nn(CCC#N)c2c1P(=S)(N1CCCC1)OC(c1ccc(F)cc1)=N2 (stereo not given)	TDP1 cell CPT 29µM, TDP1 cell noCPT inconclusive
Cc1ccc(C(O)(C(=O)OC(C)C)C(O)c2ccc(F)cc2)cc1 (stereo not given)	TDP1 cell CPT inconclusive, TDP1 cell noCPT 20.6µM (no result: uPA surface inh)
C[C@]12CC[C@H](O)C[C@@H]1CC[C@@H]1[C@@H]2CC[C@]2(C)C(=O)CC[C@@H]12	TDP1 cell CPT inconclusive, HT1080NT lethal inconclusive, TDP1 cell noCPT inconclusive
COc1ccc(Nc2nc(N)nc(CCl)n2)cc1	HT1080 IDH1KD tx 23.1µM, TDP1 cell CPT 23.1µM, HT1080NT lethal 1.46µM, TDP1 cell noCPT inconclusive, IL1B secr inh -59.8, uPA surface inh 2.51µM
O=C(COc1ccc2ccccc2c1)N1CCN(Cc2c[nH]c3ccccc23)CC1	HT1080 IDH1KD tx inconclusive, TDP1 cell CPT 2.06µM, TDP1 cell noCPT 5.17µM

High-throughput results deposited in PubChem by National Center for Advancing Translational Sciences (NCATS).
